Compound activity from PubChem BioAssay.
NPC1 promoter act – NPC1 promoter activation. Huh7 NPC1 promoter luciferase reporter, 24 h. Potency, µM (highest dose often 9.22 µM), without a hit: top-dose activation, most hits filed as activators. actives 2.4% (n = 320,000). AID 485313; also: % of control where 0% means no effect; nearly all actives have a fitted effect of over 60% in size
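Luminescence read-out of NPC1 promoter-driven luciferase in stably transfected Huh7 cells; compounds delivered in DMSO and left 24 h at 37C, 5% CO2, qHTS titration format.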
SMN2 splice enh – SMN2 splice variant enhancement | HEK293 SMN2-luciferase splicing reporter, luminescence, 30-36 h | Potency, µM (titrated, usually from 46.1 µM), for inactives: top-dose activity change, positive = activation, hits mostly activators | actives 2.8% (n = 210,000) | AID 1458; also: % of control where 0% means no effect; nearly all actives have a fitted effect of over 55% in size
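HEK293 cells carry an SMN2 […]–luciferase reporter in which exon 7 inclusion puts luciferase in frame. Cells were plated 10-12 h before compound addition, then incubated 30-36 h at 37C. ONE-Glo luminescence was read; sodium butyrate at 4.5 mM final served as control.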
ELG1 genotoxic – inducers of genotoxicity in HEK293T ELG1-luciferase cells. actives 1.3% (n = 330,000). AID 504466. HEK293T ELG1-luciferase reporter, luminescence, 16 h. Potency, µM (series often up to 46 µM), inactives show at the top dose activity change, positive = activation, hits mostly activators; also: % of control where 0% means no effect; nearly all actives have a fitted effect of over 60% in size
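Genotoxicity was scored as increased ELG1-luciferase reporter signal, measured by ONE-Glo luminescence (30 min, room temperature). Compound or vehicle exposure of the HEK293T reporter cells lasted 16 hr at 37°C.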
FLuc modulator – inhibits or activates purified firefly luciferase, miR-21 counter-screen; P08659; purified FLuc, Km substrates, luminescence inhibition; Potency, µM (series often up to 57.5 µM), for inactives: at the top dose activity change, negative = inhibition, usual class: inhibitors; actives 6.9% (n = 360,000);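 also: plate controls were vehicle for no effect and reference inhibitor for full effect; nearly all actives have a fitted effect of over 55% in size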
Target sequence (P08659 whole entry, looked up): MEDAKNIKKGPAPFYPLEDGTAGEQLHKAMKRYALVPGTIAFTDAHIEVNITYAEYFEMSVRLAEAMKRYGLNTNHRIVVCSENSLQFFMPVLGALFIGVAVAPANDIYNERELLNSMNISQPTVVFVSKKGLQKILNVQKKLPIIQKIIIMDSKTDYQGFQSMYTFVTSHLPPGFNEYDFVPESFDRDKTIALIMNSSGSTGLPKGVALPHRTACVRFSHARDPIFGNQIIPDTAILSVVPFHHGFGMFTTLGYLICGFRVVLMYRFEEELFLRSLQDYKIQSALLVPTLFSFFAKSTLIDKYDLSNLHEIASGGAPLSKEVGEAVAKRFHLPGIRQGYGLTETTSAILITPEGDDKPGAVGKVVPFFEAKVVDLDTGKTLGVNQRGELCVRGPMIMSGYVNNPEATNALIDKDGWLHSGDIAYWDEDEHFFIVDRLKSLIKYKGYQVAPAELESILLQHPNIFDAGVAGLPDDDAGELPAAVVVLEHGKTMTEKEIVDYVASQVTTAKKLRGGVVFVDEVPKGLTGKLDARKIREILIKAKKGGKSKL
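Purified P. pyralis luciferase, 10 nM final, with Km-level 10 uM D-luciferin and 10 uM ATP in 50 mM Tris acetate pH 7.5, 10 mM Mg acetate, 0.01% Tween-20, 0.05% BSA; 6-point qHTS titration about 60 µM downward; luminescence read.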
Rab9 promoter act – Rab9 promoter activation | AID 485297 | actives 2.8% (n = 320,000) | Huh7 Rab9 promoter-luciferase reporter, luminescence, 24 h | Potency, µM (series often up to 9.22 µM), for inactives: at the highest dose activation, negative = inhibition, most hits filed as activators; also: % of control where 0% means no effect; nearly all actives have a fitted effect of over 60% in size
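Luminescence from Amplite-detected luciferase (10 minutes, ambient) reports Rab9 promoter activation. Before that, stable Rab9-luciferase Huh7 cells (1500/well, reduced-serum OP-MEM I plus 10% FBS) were exposed to compound for 24 hours at 37C.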
* hit, by the source's call; ? = inconclusive; / = not tested or not shown; [ ] = dose if it differs, or a comment. Sampled rows, rich in hits. Any-hit rate of the full collection: about 7.4%. Calls follow the shape of the dose curve; as a rule, active = well fitted curve in the direction sought with a large enough effect; inconclusive = small, poorly fitted or top-dose-only effect, or another doubt; inactive = no such curve, though single readings can be large; an effect the other way counts as inactive or inconclusive. Potency is read from the fitted curve at half-maximal effect.

SMILES	NPC1 promoter act	SMN2 splice enh	ELG1 genotoxic	FLuc modulator	Rab9 promoter act
COc1ccc(CCNC(=O)CSc2nc(=O)[nH]c3c2CCC3)cc1OC	-2.1%	/	0.5%	-1.4%	-5.3%
Cc1ccc2nc(NC(=O)CSc3[nH]c(=O)ncc3C)sc2c1	/	/	/	-10.3%	/
O=C(/C=C/c1cn(-c2ccccc2)nc1-c1cccnc1)c1ccco1	-5.3%	-37.0%	-13.9%	9.53µM*	-7.9%
O=C(/C=C/c1ccc(O)c(O)c1)c1ccccc1O	-0.4%	/	?	8.49µM*	-17.7%
N#Cc1c(NC(=O)CSC2=NCCS2)sc2c1CCCC2	1.4%	-23.7%	-4.5%	-18.4%	-0.8%
CC(/C=C/c1ccccc1)=N\Nc1nc(-c2ccccc2)cs1	-4.0%	-22.9%	-8.0%	3.6%	-3.6%
COC(=O)c1nn(-c2ccc(-c3ccccc3)cc2)cc1O	?	?	12.9%	0.338µM*	?
CCC(C(=O)NCCCN(CC)CC)n1ncn2c(cc3occc32)c1=O (stereo unspecified)	/	-4.4%	/	-6.1%	/
O=C1CCN(CCc2ccccc2)CCN1[C@H](CSc1ccc(Br)cc1)c1ccccc1	14.1%	/	-2.9%	?	-0.7%
Cc1c(O)ccc(/C=N/Nc2nc(-c3cccnc3)nc3ccccc23)c1O	18.4%	/	11.5%	3.38µM*	24.7%
O=C(Nc1ccccc1)c1ccc(-c2ccccc2)s1	?	2.3%	5.17µM*	1.69µM*	?
CC(C)C1Oc2ccccc2C(=O)N(CC(=O)c2ccc3c(c2)OCCO3)C1=O (stereo unspecified)	1.12µM*	/	?	2.39µM*	1.41µM*
COC(=O)C(C(=O)OC)[C@@H]1c2ccccc2[C@H]2C(=C[C@@H](C)[C@H]3C(=O)N(c4ccccc4)C(=O)[C@H]32)N1C(=O)OC	/	-10.8%[9.22 µM]	/	/	/
O=C1/C(=C\c2cccnc2)CCc2ccccc21	-7.1%	/	11.8%	6.01µM*	4.2%
Cc1ccc(C(=O)COC(=O)c2cc(-c3cccs3)nc3ccccc23)cc1	/	-1.8%	/	2.39µM*	/
Cc1cc(C)c(NC(=O)Cn2c(=O)n(CCC(=O)N3CCc4ccccc4C3)c(=O)c3ccccc32)c(C)c1	/	6.6%	/	-10.4%	/
COc1ccc(C2c3ccc(O)cc3Oc3ncn4nc(-c5ccncc5)nc4c32)cc1OC (stereo unspecified)	0.2%	/	-0.6%	0.8%	-9.5%
O=C(Nc1cccc(-c2nc3cccnc3s2)c1)c1cccc(Br)c1	/	/	/	-0.1%	/
COc1ccc(C2Nc3ccccc3C(=O)N2Cc2ccccc2)cc1COc1ccc(Cl)cc1Cl (stereo unspecified)	-2.6%	/	/	12.7%	2.2%
O=C(Nc1cccc(S(=O)(=O)Nc2ccc(Cl)cc2)c1)c1cc2c(s1)CCCC2	-3.2%	-68.0%	-7.1%	15.1µM*	0.7%
CCC1Nc2ncnc(N3CCN(c4ccccc4)CC3)c2N(Cc2ccc(Br)cc2)C1=O (stereo unspecified)	-8.6%	/	-11.2%	0.0%	-1.9%
Cc1snc2sc(C(=O)c3ccc(Br)cc3)c(N)c12	2.82µM*	?	11.6µM*	-24.6%	3.98µM*
O=C(Nc1nccs1)c1ccc2c(=O)n3c(nc2c1)CCCCC3	2.82µM*	/	14.5%	10.7µM*	3.16µM*
CCOC(=O)Cc1csc(NC(=O)c2ccc(Br)cc2)n1	1.0%	/	-2.9%	21.3µM*	-0.3%
CC(C)C1Oc2ccccc2N(CC(=O)N2CCOCC2)C1=O (stereo unspecified)	-1.6%	/	4.6%	-0.1%	3.6%
SMILES	NPC1 promoter act	SMN2 splice enh	ELG1 genotoxic	FLuc modulator	Rab9 promoter act
O=C(O)CC(Cc1ccc(Cl)cc1)C(=O)Nc1cc(Cl)ccc1Cl (stereo unspecified)	1.3%	/	0.0%	-15.7%	-2.1%
O=C(CNC(=O)c1ccccc1Cl)NCC(c1cccs1)N1CCOCC1 (stereo unspecified)	7.5%	/	2.6%	0.2%	0.6%
COc1ccc(NC(=S)Nc2ncccc2C)cc1OC	?	35.5µM*	?	?	?
COC(=O)CC1Oc2ccc(F)cc2-n2cc(-c3ccc(C)cc3)nc21 (stereo unspecified)	/	-12.6%	/	-6.1%	/
CC(C)(C)c1cc(NC(=O)Nc2ccccc2)no1	1.41µM*	/	?	4.78µM*	1.26µM*
FC(F)(F)c1cnc(-c2cnc(-c3ccncc3)nc2)c(Cl)c1	?	24.5%	1.9%	?	3.16µM*
O=C(CCNC(=O)c1ccco1)Nc1ccc(N2CCOCC2)cc1	8.1%	5.2%	1.0%	2.1%	12.5%
COc1ccc2cc(C(=O)Nc3ccccc3)sc(=O)c2c1OC	-0.8%	18.8%	16.3%	7.7%	28.6%
Cc1ccc(NC(=O)CC(=O)c2ccccc2)cc1C	?	/	?	15.1µM*	3.98µM*
COc1ccc(N2C(=O)c3ccccc3NC2(C)C)cc1	?	8.91µM*	-1.6%	-2.5%	?
CCCNC(=O)C1Cc2cc(S(=O)(=O)N3CCCCCC3)ccc2N1C(C)=O (stereo unspecified)	/	/	/	-2.0%	/
CC(=O)Nc1ccc2nc(SCC(=O)Nc3ccc(N4CCOCC4)c(Cl)c3)sc2c1	?	?	0.0%	8.49µM*	?
CN1CCc2nc(NC(=O)COc3ccc4ccccc4c3)sc2C1	-3.0%	-71.9%	-20.2%	1.6%	0.4%
CCc1c(C)sc2c1CCN(C(=O)Nc1cc(Cl)c(OC)cc1OC)C2c1ccccc1 (stereo unspecified)	/	/	/	-1.6%	/
CCOc1cc(-c2ccccc2)nc(N)n1	?	0.2%	22.3%	?	?
O=C(Nc1cccc(NC(=O)c2sc3ccccc3c2Cl)c1)c1ccco1	12.5%	20.9%	-7.8%	2.69µM*	9.6%
CC(=O)N1CCCc2cc(S(=O)(=O)N3CCC(C(=O)NCc4cccc(C)c4)CC3)ccc21	/	/	/	-1.4%	/
COC(=O)CN1C(=O)COc2ccc(S(=O)(=O)NCc3ccccc3)cc21	-1.0%	/	-0.4%[9.26 µM]	1.2%	1.6%
CCOc1ccc(C(=O)Nc2cc(-c3nc4cc(OC)ccc4o3)ccc2C)cc1[N+](=O)[O-]	/	16.5%	/	6.75µM*	/
CN1C(=O)c2cccc3c(S(=O)(=O)Nc4cccc(C(=O)O)c4)ccc1c23	/	-13.1%	/	?	/
COC(C[C@H]1O[C@H]1[C@H](O)COCc1ccccc1)OC	0.1%	/	2.7%	-0.8%	-4.6%
CSCc1nc2scc(-c3ccccc3)c2c(=O)[nH]1	-0.6%	-3.9%	3.5%	4.5%	-0.2%
Cc1ccc(N(CC(=O)NC2CCCCC2)C(=O)CNC(=O)c2ccco2)c(C)c1	-0.3%	/	1.8%	0.9%	-2.3%
COc1ccc(C(CNC(=O)C2CCN(S(=O)(=O)c3ccc(F)cc3)CC2)N(C)C)cc1 (stereo unspecified)	-2.7%	/	0.0%	-1.0%	0.9%
O=C(N/N=C\c1ccncc1)c1ccccc1O	12.7%	24.5%	-4.8%	9.53µM*	-1.5%
Cc1c(NC(=S)NC(=O)c2sc3ccccc3c2Cl)cccc1C(=O)O	?	3.98µM*	?	0.757µM*	?
CCOc1ccc(CNC(=O)c2oc3c(c2C)-c2nn(Cc4cccc(Cl)c4)cc2CC3)cc1	/	/	/	-3.5%	/
Cc1cc(/C=C2\SC(=O)N(C)C2=O)c(C)n1-c1ccc(S(N)(=O)=O)cc1	10.5%	/	0.1%	-18.4%	16.4%
O=C(OCC(F)(F)F)[C@H](O)[C@@H](O)C(=O)OCC(F)(F)F	/	-4.0%	/	/	/
CCOCCCN(C)C1CCN(C(=O)c2oc3ccccc3c2NC(=O)c2cccc([N+](=O)[O-])c2)CC1	-1.5%	/	-5.1%	1.5%	-1.8%
